From PubChem BioAssay
Unmarked numbers belong to inactive results. Activity calls are given as the source filed them. Unless noted, no stated cut-off is given here; in the data, active means inhibition above about 28%; inactive means the rest.

Legend:
[1] = StAR promoter reporter inhibitors, counter-screen for LRH-1 inverse agonist project, cell-based, luminescence, high throughput (AID 651611); conditions: StAR promoter luciferase reporter counterscreen, at 3.6 µM, hits give high values
[2] = molecular target: Nuclear receptor subfamily 5 group A member 2 (Homo sapiens) (UniProt O00482); assay: NR5A2 activity suppression in reporter cells – cell-based, luminescence, confirmation (AID 651613; in the data active means inhibition above about 42%;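 further: HEK293T cells co-transfected with LRH-1 and StAR promoter luciferase reporter; 0% = vehicle wells and 100% = parental cells lacking receptor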); conditions: cell-based LRH-1 luciferase reporter, inverse agonism; at 3.6 µM; hits give high values
Sequence of Nuclear receptor subfamily 5 group A member 2 (Homo sapiens) (O00482 whole entry, looked up): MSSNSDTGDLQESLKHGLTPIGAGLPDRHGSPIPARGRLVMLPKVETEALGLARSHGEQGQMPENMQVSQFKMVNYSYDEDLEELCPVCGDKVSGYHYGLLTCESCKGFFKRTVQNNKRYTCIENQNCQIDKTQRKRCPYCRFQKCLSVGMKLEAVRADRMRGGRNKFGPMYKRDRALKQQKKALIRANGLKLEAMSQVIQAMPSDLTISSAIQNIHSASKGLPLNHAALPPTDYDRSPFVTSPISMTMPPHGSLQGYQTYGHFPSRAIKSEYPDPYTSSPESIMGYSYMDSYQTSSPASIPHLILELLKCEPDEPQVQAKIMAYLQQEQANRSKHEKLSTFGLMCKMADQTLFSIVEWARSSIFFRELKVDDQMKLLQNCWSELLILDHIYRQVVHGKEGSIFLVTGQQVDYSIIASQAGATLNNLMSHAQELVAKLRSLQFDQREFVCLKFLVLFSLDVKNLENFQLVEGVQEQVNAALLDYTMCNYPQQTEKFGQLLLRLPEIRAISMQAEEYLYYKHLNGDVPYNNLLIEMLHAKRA

[3] = molecular target: Steroidogenic factor 1 (Homo sapiens) (UniProt Q13285); assay: inverse agonism at SF1 nuclear receptor – cell-based, luminescence, high throughput, counter-screen for LRH-1 inverse agonist project (AID 651614; in the data active means inhibition above about 44%;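 further: cells cotransfected with StAR promoter reporter and SF1 expression vector; 0% = vehicle on cells with receptor and 100% = vehicle on cells lacking receptor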); conditions: cell-based SF1 luciferase reporter, at 3.6 µM, hits give high values
Sequence of Steroidogenic factor 1 (Homo sapiens) (Q13285 whole entry, looked up, the tested form may be a part): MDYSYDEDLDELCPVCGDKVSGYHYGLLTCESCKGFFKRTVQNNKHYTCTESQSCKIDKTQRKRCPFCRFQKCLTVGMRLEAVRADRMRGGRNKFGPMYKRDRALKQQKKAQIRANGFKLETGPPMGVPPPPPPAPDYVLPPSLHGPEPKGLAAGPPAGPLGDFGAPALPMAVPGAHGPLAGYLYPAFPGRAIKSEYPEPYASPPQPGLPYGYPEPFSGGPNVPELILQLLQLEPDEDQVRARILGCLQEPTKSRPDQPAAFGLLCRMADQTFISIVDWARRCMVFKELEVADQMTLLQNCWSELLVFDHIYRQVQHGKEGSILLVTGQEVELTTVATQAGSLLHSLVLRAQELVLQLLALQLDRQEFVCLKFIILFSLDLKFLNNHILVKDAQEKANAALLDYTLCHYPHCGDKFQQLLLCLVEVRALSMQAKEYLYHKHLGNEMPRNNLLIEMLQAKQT

[4] = compounds suppressing VP16-driven luciferase signal – cell-based, luminescence, high throughput, counter-screen for LRH-1 inverse agonist project (AID 651615; in the data active means inhibition above about 33%); conditions: Gal4-VP16 luciferase reporter cells, at 3.6 µM, hits give high values

CCn1c(=S)sc2c(=O)n(CC(=O)Nc3ccc(Cl)cc3)c(C)nc21
inhibition [1]: 6.76% | inhibition [2]: 55.2% (active) | inhibition [3]: 46.7% (active) | inhibition [4]: 19.1%

O=C(CSc1nc2ccc(F)cc2c(=O)n1-c1ccccc1)Nc1ccc2c(c1)CCC2
inhibition [1]: -3.68% | inhibition [2]: 43.3% (active) | inhibition [3]: 47.9% (active) | inhibition [4]: -3.99%

CCN(CC)S(=O)(=O)c1ccc(NC(=O)c2ccc(CN3CCOCC3)cc2)cc1
inhibition [1]: 23.9% | inhibition [2]: 57.5% (active) | inhibition [3]: 57.4% (active) | inhibition [4]: 54.4% (active)

CC(C)NC(=O)N1Cc2cc(C(=O)NC3CCCC3)nc(-c3cccc(-c4cccnc4)c3)c2[C@@H]1CCO
inhibition [1]: 24.3% | inhibition [2]: 45.1% (active) | inhibition [3]: 42.1% | inhibition [4]: 5.54%

COc1ccc(-c2nn(C)c(=O)c3ccccc23)cc1NS(C)(=O)=O
inhibition [1]: 49.6% (active) | inhibition [2]: 53.6% (active) | inhibition [3]: 41.2% | inhibition [4]: -52.2%

COc1ccccc1NC(=O)c1ccc(NC(=O)CSc2nnnn2C)cc1
inhibition [1]: 4.14% | inhibition [2]: 59% (active) | inhibition [3]: 55.5% (active) | inhibition [4]: -1.96%

O=C(C1=C[C@@H](C2CCCCC2)C[C@@H](OCc2ccc(CO)cc2)O1)N1CCN(Cc2ccc3c(c2)OCO3)CC1
inhibition [1]: 12% | inhibition [2]: 46.2% (active) | inhibition [3]: 40.6% | inhibition [4]: 4.7%

O=C(CN1CCN(c2ccc([N+](=O)[O-])cc2)CC1)c1ccccc1
inhibition [1]: 6.83% | inhibition [2]: 60.3% (active) | inhibition [3]: 48.5% (active) | inhibition [4]: 9.99%

CCCN1Cc2cccc(C(=O)NC(C)c3cccs3)c2C1=O (stereo unspecified)
inhibition [1]: -7.74% | inhibition [2]: 38.5% | inhibition [3]: 27.5% | inhibition [4]: 0.87%

O=C(NCc1ccco1)c1ccc([N+](=O)[O-])o1
inhibition [1]: 7.6% | inhibition [2]: 60.5% (active) | inhibition [3]: 59.6% (active) | inhibition [4]: -13.8%

C/C=C/c1ccc(OCCOc2ccc(C=O)cc2OC)c(OC)c1
inhibition [1]: 11.4% | inhibition [2]: 44.7% (active) | inhibition [3]: 35.4% | inhibition [4]: 2.21%

CC(Cl)C(=O)Nc1ncc(C(F)(F)F)cc1Cl (stereo unspecified)
inhibition [1]: 13.3% | inhibition [2]: 58.9% (active) | inhibition [3]: 51.3% (active) | inhibition [4]: -7.63%

O=C(Nc1cccc(S(=O)(=O)Nc2ccc(Cl)cc2)c1)c1ccc(Cl)nc1
inhibition [1]: 41.3% (active) | inhibition [2]: 65% (active) | inhibition [3]: 63.3% (active) | inhibition [4]: 56.9% (active)

Cc1cccc(-c2cc(NCCc3cccnc3)n3nccc3n2)c1
inhibition [1]: 14.2% | inhibition [2]: 51.1% (active) | inhibition [3]: 41.3% | inhibition [4]: -2.05%

COc1ccc(CCNC(=O)CSc2ccc(NC(C)=O)cc2)cc1OC
inhibition [1]: 9.56% | inhibition [2]: 53.8% (active) | inhibition [3]: 53.4% (active) | inhibition [4]: -3.78%

CCC(C)(C)n1nnnc1CN1CCC(O)(c2cccc(C(F)(F)F)c2)CC1
inhibition [1]: 8.87% | inhibition [2]: 41.6% (active) | inhibition [3]: 57.2% (active) | inhibition [4]: -2.12%

COc1ccccc1-c1cc(NC(C)=O)c2ncc(-c3ccc(S(C)(=O)=O)cc3)n2c1
inhibition [1]: 23.8% | inhibition [2]: 49.3% (active) | inhibition [3]: 48.6% (active) | inhibition [4]: -21.1%

CCOc1ccc(CCNC(=O)CN2C(=O)NC3(CCc4ccccc43)C2=O)cc1OCC (stereo unspecified)
inhibition [1]: 13.9% | inhibition [2]: 49.8% (active) | inhibition [3]: 45.7% (active) | inhibition [4]: -14%

COC(=O)c1ccc(COc2ccc(/C=N/NC(N)=S)cc2)o1
inhibition [1]: 17.7% | inhibition [2]: 55.8% (active) | inhibition [3]: 59% (active) | inhibition [4]: 15.7%
